# D2 PAM-1 = positively modulates the human D2 dopamine receptor allosterically | P14416 | HEK293 T-REx D2, calcium flux, EC20 dopamine potentiation | potentiation, % at 10 µM | 0.34% of 340,000 active;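 active means potentiation over 3 SD above the plate norm, cut at about 30% in these data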; further: 0% is about no effect
# Target sequence (P14416 whole entry, looked up): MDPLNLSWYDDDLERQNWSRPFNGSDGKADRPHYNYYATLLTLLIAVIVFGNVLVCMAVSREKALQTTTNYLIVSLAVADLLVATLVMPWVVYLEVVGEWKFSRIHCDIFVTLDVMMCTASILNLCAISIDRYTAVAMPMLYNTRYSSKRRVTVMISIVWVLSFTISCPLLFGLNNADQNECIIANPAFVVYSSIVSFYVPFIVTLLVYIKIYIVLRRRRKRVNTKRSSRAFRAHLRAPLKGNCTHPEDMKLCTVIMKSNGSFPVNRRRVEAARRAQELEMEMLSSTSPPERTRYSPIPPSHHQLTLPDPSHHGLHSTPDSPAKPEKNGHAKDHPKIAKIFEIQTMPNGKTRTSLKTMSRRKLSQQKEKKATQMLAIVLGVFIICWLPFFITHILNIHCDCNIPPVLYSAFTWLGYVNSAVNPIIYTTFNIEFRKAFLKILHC
#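 Cells plated with tetracycline inducer and held overnight at 30 C; calcium dye loaded 30–90 min at room temperature; baseline taken, compound added and read 180 s; EC20 dopamine then added and read 180 s.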
# D2 antag = D2 dopamine receptor (human) antagonism | HEK293 TREx D2 cells, calcium flux, dopamine EC80 | 2% of 340,000 active | inhibition, % at 10 µM; in the data active means inhibition above about 30%; inactive means below that, where a call was filed; further: 0% is about no effect
#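 Measurement of antagonist activity uses fluorescent calcium dye in inducible HEK293 T-REx D2 cells: 10 s baseline, compound addition with 180 s read, EC80 dopamine addition with a further 180 s read.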
# D2 ag-1 = D2 dopamine receptor (human) agonism; 0.53% of 340,000 active; P14416; HEK293 T-REx D2 cells, calcium flux agonist mode; activation, % at 2 µM; AID 485358;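 active means activation over 3 SD above normal in the single-dose calcium agonist read, cut at about 30% in these data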; further: 0% is about no effect
#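 Tetracycline-induced HEK293 T-REx cells with force-coupled D2 receptor, plated overnight at 30 C, loaded with no-wash calcium dye. After a 10 s baseline, compound was pin-added and calcium flux read kinetically for 180 s; calcium rises flagged agonists.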
# D2 ag-2 = activates the human D2 dopamine receptor. activation, % (no concentration beside the values). P14416. 0.084% of 360,000 active. DiscoveRx PathHunter D2 beta-arrestin, luminescence, 90 min; 100% = 57 uM dopamine signal. AID 624465; in the data active means activation above about 40%; inconclusive means between about 15% and that limit
#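 DiscoveRx PathHunter D2 beta-arrestin cells (2,100/well) attached overnight, then compound-stimulated 90 min at 37 C in HBSS/10 mM HEPES/0.1% Tween-20 buffer; beta-galactosidase complementation read by luminescence after 1 h at ambient temperature. Dopamine 57 uM final (EC100) as control.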
# D2 PAM-2 = potentiates the human D2 dopamine receptor allosterically. P14416. DiscoveRx D2 beta-arrestin cells, luminescence, 90 min; 100% = 57 uM dopamine signal. potentiation, % (concentration not given with the values). 0.23% of 360,000 active; in the data active means potentiation above about 50%; inconclusive means mostly about 30% to 49%
#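 PathHunter beta-arrestin assay in DiscoveRx D2 cells. Compounds were added with an EC20 of dopamine (50 nM final) for 90 min at 37 deg C. Luminescence was read 1 h after detection reagent, with 57 uM dopamine as the EC100 control.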
# D3 arrestin ag = activates human D3 dopamine receptor beta-arrestin recruitment; shares compounds with D2 ag-1; DiscoveRx D3 beta-arrestin cells, luminescence, 90 min; Potency, µM (titrated, usually from 76.9 µM), without a hit: at the top dose activation, actives largely listed as activators; 4% of 2,300 active; AID 720506;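 further: potency means the concentration at half of the fitted maximal effect; 100% = dopamine control response; nearly all actives have a fitted effect of over 70% in size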
# D2 ag-3 = D2 receptor agonism, beta-arrestin counterscreen | shares compounds with D2 ag-1 | DiscoveRx PathHunter D2 beta-arrestin, luminescence, 90 min; response scale: percent relative to full dopamine signal | Potency, µM (series often up to 76.9 µM), without a hit: at the highest dose activation, usual class: activators | 5.9% of 2,300 active | AID 720507; further: potency means the concentration at half of the fitted maximal effect; % of control where 0% means no effect; nearly all actives have a fitted effect of over 70% in size
# * hit, by the source's call; ? = inconclusive; / = no result shown; ! = repeats disagree. Most compounds without a hit are left out; they make up all but 2.4% or so of the library. Unless noted, the call rests on the fitted dose curve; in most records, active means well fitted activation curve with a large enough effect; inconclusive means small, poorly fitted or top-dose-only effect; inactive means flat fitted curve, though single readings scatter.
SMILES,D2 PAM-1,D2 antag,D2 ag-1,D2 ag-2,D2 PAM-2,D3 arrestin ag,D2 ag-3
Cc1ccc(OCC(O)CN2CCN(c3ccccc3)CC2)cc1 (stereo not given),-22.8,62.2*,45.7*,2.7,-10.6,17.4%,4.9%
COc1ccc(S(N)(=O)=O)cc1C(=O)NCCCN1CCN(c2cccc(Cl)c2)CC1,-19.1,49.6*,55.6*,10.3,-12.3,12.9%,23.7%
CCOc1ccccc1NC(=O)CSC1=Nc2ccccc2C2=NC(CC(=O)NC3CCCCC3)C(=O)N12 (stereo not given),4.8,/,-1.1,/,/,/,/
CCOC(=O)C(NC(C)=O)(OCc1ccccc1)C(F)(F)F (stereo not given),-19.9,-7.3,67.4*,1.0,4.0,1.1%,-3.5%
Cn1c(CCN2CCN(c3ccccn3)CC2)nc2cc(NS(=O)(=O)c3ccc(Cl)cc3)ccc21,-5.3,73.9*,0.2,13.5,-21.7,15.9%,?
CCN1CCc2c(sc(NC(=S)NC(=O)c3ccco3)c2C(N)=O)C1,-5.0,-20.8,30.0*,-9.7,-18.7,7.6%,-5.3%
Cc1ccc(C(=O)Nc2nnc(S(=O)(=O)N(C)Cc3ccc(Cl)cc3)s2)cc1,7.1,/,-0.9,/,/,/,/
CCOc1ccc(NC(=S)NC(=O)c2c(Br)cnn2C)c([N+](=O)[O-])c1,-15.8,4.5,47.8*,-4.9,-5.5,-5.1%,1.4%
CC1(C)CC(=O)C=C(/C=C/c2ccccc2)C1,10.1,-7.2,-2.0,-3.9,-14.7,-5.5%,0.5%
CCNc1nc(Oc2ccc(=O)n(-c3ccccc3)n2)nc(N(C)C)n1,6.1,-1.2,0.0,-3.1,?,/,/
Cn1c(CCN2CCN(c3ccccn3)CC2)nc2cc(NC(=O)COc3ccccc3)ccc21,0.9,47.0*,-0.8,5.6,2.1,?,?
COc1ccc(N(CC(=O)NCCc2ccc(C)cc2)S(=O)(=O)c2c(C)noc2C)cc1,-7.2,0.7,-0.3,3.6,18.8,/,/
O=C(NC1CC(=O)N(c2ccccc2)C1)c1ccc(S(=O)(=O)N2CCCC2)cc1 (stereo not given),-14.8,/,1.1,/,/,/,/
COc1cc(NC(=O)C2CCCN(c3ncnc4c3nc3n4CCCCC3)C2)cc(OC)c1OC (stereo not given),-2.6,-9.7,38.6*,3.8,17.6,5.1%,-2.5%
Cc1ccc(S(=O)(=O)Nc2ccc3c(c2)nc(CCN2CCN(c4ccccn4)CC2)n3C)cc1,-6.5,51.2*,0.0,6.5,-25.4,8.2%,25.4%
CC(CCN1CCN(c2ccccc2)CC1)c1ccccc1 (stereo not given),-26.5,72.6*,30.7*,6.0,-24.5,-3.6%,12.9%
CCOC(=O)C1=C(COC(=O)CSc2ccc(C)cc2)NC(=O)NC1C (stereo not given),13.5,-3.3,7.9,8.3,-3.0,/,/
CCN(C(=O)COC(=O)CCCOc1ccccc1)c1c(N)n(Cc2ccccc2)c(=O)[nH]c1=O,-26.0,-28.4,0.0,-0.2,-0.9,-3.0%,-6.5%
COc1ccc(S(N)(=O)=O)cc1C(=O)NCCCN1CCN(c2ccccc2OC)CC1,-31.5,77.4*,60.1*,8.3,-35.6,-1.8%,2.1%
CCOC(=O)C(NCCCCl)c1ccccc1 (stereo not given),-3.1,21.9,34.7*,-1.0,-5.0,-6.2%,-4.3%
NC(=O)NC(=O)COC(=O)[C@H](Cc1ccccc1)NC(=O)c1cccs1,4.2,10.1,17.0,-1.8,-19.3,13.8%,-5.4%
COc1ccc(NC(=O)C2(C)CCN2Cc2ccc(C(C)C)cc2)cc1OC (stereo not given),/,/,/,3.3,-0.6,/,/
COc1ccc(C(=O)Nc2nnc(SCc3cc(=O)c4cccc(F)c4[nH]3)s2)cc1,8.5,/,-0.8,/,/,/,/
N#Cc1cccnc1N1CCN(C(=O)c2[nH]c(C(F)(F)F)nc2-c2ccccc2)CC1,/,/,/,-5.2,-8.2,/,/
O=C1N=C(N2CCOCC2)S/C1=C/c1ccc(-c2ccc(F)cc2)o1,-20.5,-4.6,55.2*,?,6.2,2.6%,?
SMILES,D2 PAM-1,D2 antag,D2 ag-1,D2 ag-2,D2 PAM-2,D3 arrestin ag,D2 ag-3
O=C(Cc1cccs1)NC1CC(=O)N(c2cccc(F)c2)C1 (stereo not given),-6.9,/,-0.2,/,/,/,/
COc1ccc(/C=N/Nc2nnc(-c3ccccc3)c(=O)[nH]2)cc1,-21.0,-20.7,59.9*,1.8,-6.6,6.5%,1.7%
CCN(C(=O)CSc1nnc(-c2ccc(C)cc2)n1N)c1c(N)n(Cc2ccccc2)c(=O)[nH]c1=O,-1.0,-7.2,-0.7,6.5,-21.8,-4.9%,-6.0%
COc1ccc(NC(=O)c2cc(-c3ccccc3Cl)on2)cc1,-12.8,4.4,1.3,-4.6,-49.6,/,/
c1ccc2sc(SCSc3nc4ccccc4s3)nc2c1,-25.5,12.4,31.7*,-3.7,0.2,-6.9%,?
COc1ccc(NC(=O)CN2CCN(c3ccccn3)CC2)cc1Cl,-19.3,-11.8,65.6*,8.7,-5.4,?,13.6%
COc1ccc(OC)c(S(=O)(=O)NCc2cn3ccsc3n2)c1,-8.8,-1.6,26.1,-4.2,-8.1,-4.5%,1.8%
COc1cc(NC(=O)c2ccccc2)c(OC)cc1NC(=O)CN1CCN(c2ccccn2)CC1,-28.6,-3.0,1.8,7.1,?,?,?
FC(F)(F)c1cc(-c2ccccc2)nc(NC2CCCC2)n1,-9.6,10.9,58.4*,-2.6,-5.1,-7.4%,-0.7%
CCCN(CCC)CCNC(=O)c1cc2c(-c3ccccc3F)nn(C)c2s1,-15.5,41.5*,42.6*,66.7*,?,-3.0%,?
CC(=O)c1ccc(NC(=O)C(C)N2CCN(C/C=C/c3ccccc3)CC2)cc1 (stereo not given),-13.7,47.0*,19.7,5.1,-24.2,?,2.4%
Cc1c(NC(=O)C(C)(C)Oc2ccc(Cl)cc2)cccc1-c1nc2ccccc2o1,-0.2,/,0.1,/,/,/,/
Cc1ccccc1NC(=O)CCCn1nc(C)c2c(C)n(-c3ccccc3)nc2c1=O,-2.6,-8.3,0.2,2.5,-7.9,/,/
CCOC(=O)c1[nH]c(C)c(C(=O)N2CCN(c3ccccc3)CC2)c1C,-5.0,23.5,30.6*,-2.9,-17.8,2.1%,1.9%
COc1cccc(CN2CCN(C(=O)c3cccs3)CC2)c1OC,-24.6,70.9*,90.3*,?,-4.4,?,?
CCOC(=O)C1CCN(Cc2cccc(Oc3ccc(Cl)cc3)c2)CC1,-26.8,71.7*,62.0*,?,17.1,?,39.8µM*
CC(=O)Nc1ccc(S(=O)(=O)N(C)c2ccc(OCC(=O)Nc3ccccc3C(C)=O)cc2)cc1,1.1,-7.2,0.8,-3.0,-11.5,/,/

# Screening data: PubChem, National Center for Advancing Translational Sciences (NCATS)
